FBA Mtb inh: inhibitors of M. tuberculosis fructose-bisphosphate aldolase | purified M. tuberculosis FBA, fluorescence read-out | 2.3% of 360,000 active | inhibition, % at 1 µM | P9WQA3
Target sequence (P9WQA3 whole entry, looked up): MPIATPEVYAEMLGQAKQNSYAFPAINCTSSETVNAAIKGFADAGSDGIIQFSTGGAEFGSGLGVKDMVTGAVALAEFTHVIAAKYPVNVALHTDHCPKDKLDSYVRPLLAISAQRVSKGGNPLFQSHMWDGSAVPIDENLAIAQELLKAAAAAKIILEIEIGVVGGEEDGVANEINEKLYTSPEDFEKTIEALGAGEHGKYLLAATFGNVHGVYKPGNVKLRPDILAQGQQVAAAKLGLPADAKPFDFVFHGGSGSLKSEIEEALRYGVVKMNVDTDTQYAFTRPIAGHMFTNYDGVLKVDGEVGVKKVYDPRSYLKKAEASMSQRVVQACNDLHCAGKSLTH
Mtb bLac sens: beta-lactam sensitization of Mtb H37Rv. M. tuberculosis H37Rv growth with meropenem, percent inhibition. inhibition, % at 25 µM. 0.27% of 330,000 active. AID 434955; call rule not given here;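 further: growth measured after seven days incubation then overnight dye step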
GDH-TPI counter-1: inhibits GDH-TPI coupling enzymes, artifact for Mtb FBA screen; GDH-TPI coupled enzyme counterscreen, NADH absorbance; inhibition, % at 4.8 µM; 1.2% of 360,000 active; AID 588335; in the data active means inhibition above about 30%
FadD28 binding: blocks FadD28 binding to the bisubstrate probe. fluorescence polarization. inhibition, % at 12.5 µM. 0.22% of 360,000 active; in the data active means inhibition above about 8.5%, passing the limit was not always enough
UGM FP inh: inhibitors of M. tuberculosis UDP-galactopyranose mutase; P9WIQ1; purified UGM, fluorescence polarization probe displacement; inhibition, % at 10 µM; 0.06% of 320,000 active; AID 504406; in the data active means inhibition above about 10%, passing the limit was not always enough
Rv3671c protease: inhibits the M. tuberculosis serine protease Rv3671c. inhibition, % at 5.96 µM. 0.048% of 320,000 active. AID 2606; in the data active means inhibition above about 38%;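 further: extracellular domain of Rv3671c used as enzyme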
Mtb FBA confirm: Mtb FBA inhibition, confirmed; purified M. tuberculosis FBA, fluorescence read-out; shares compounds with FBA Mtb inh; 78% of 5,600 active; inhibition, % at 1 µM
GDH-TPI counter-2: GDH-TPI inhibition counter-screen for FBA inhibitors | shares compounds with FBA Mtb inh | GDH-TPI coupled enzyme counterscreen, fluorescence | inhibition, % at 1 µM | 81% of 5,600 active; in the data active means inhibition above about 10%
Of the large screens only hits and unclear results are named; the others gave an inactive call (follow-up assays come after a bar, where shown). Only some compounds are listed: those with a hit (about 3.7% of all), similar ones and a draw of the others. Unless noted, no stated cut-off is given here; in the data, active means inhibition above about 27%; inactive means the rest.

Nc1ncnc2c1ncn2[C@@H]1O[C@H](C(=O)Nc2cc(C(F)(F)F)cc(C(F)(F)F)c2)[C@@H](O)[C@H]1O	none (no result: Mtb bLac sens, GDH-TPI counter-1, UGM FP inh, Rv3671c protease)
Cc1nc2ccc(-c3nc4ccccc4[nH]3)cc2[nH]1	FBA Mtb inh 34 | Mtb FBA confirm 78 | GDH-TPI counter-2 61
COC(=O)[C@H]1C[C@@]2(O)CN(S(=O)(=O)c3ccc(C)cc3)C[C@@]2(OC(=O)NCc2ccco2)C[C@H]1C(=O)OC	none (no result: Mtb bLac sens, UGM FP inh, Rv3671c protease)
CC(C)N(C)C1=CC(=O)C(N(C)C(C)C)=CC1=O	none (no result: Mtb bLac sens, UGM FP inh, Rv3671c protease)
Cc1cc(=O)oc2cc(OCC(=O)N3CCOCC3)c(Cl)cc12	FBA Mtb inh 109 | Mtb FBA confirm active | GDH-TPI counter-2 active
CCS(=O)(=O)N1Cc2ccccc2CC1C(=O)Nc1ccc(F)c(F)c1F (stereo unspecified)	none
Cc1ccc(NC(=O)c2sc3nc(N4CCOCC4)c4c(c3c2N)CCCC4)cc1	none (no result: Mtb bLac sens, UGM FP inh, Rv3671c protease)
C[C@@H]1CN([C@H](C)CO)C(=O)CCCn2nncc2CO[C@H]1CN(C)C	none (no result: Mtb bLac sens, UGM FP inh, Rv3671c protease)
COCCCNC(=O)c1cc2c(=O)n3cccc(C)c3nc2s1	FBA Mtb inh 65.1 | Mtb FBA confirm 65.8 | GDH-TPI counter-2 47.2
COc1ccc2cc(C(=O)c3ccccc3)c(=O)oc2c1	none
CC1=CC=CC2=NC(=O)CC(C)(C(=O)N(CC(=O)NC3CCCC3)c3ccccc3C)N12 (stereo unspecified)	FBA Mtb inh 110 | Mtb FBA confirm 121 | GDH-TPI counter-2 95
CCCCn1nc2cc(C(=O)NCCc3ccc(C)cc3)ccc2c1OCC	none
Cc1sc2ncnc(NCC(O)c3ccccc3)c2c1C (stereo unspecified)	none
COc1ccc(-c2ccc3c(c2)CN(C(=O)CCc2ccccc2)Cc2cnnn2-3)cc1	FBA Mtb inh 63.3 (no result: Mtb bLac sens, GDH-TPI counter-1, UGM FP inh, Rv3671c protease) | Mtb FBA confirm active | GDH-TPI counter-2 173.0
COc1ccc2[nH]c3c(c(=O)c2c1)CCCC3	FBA Mtb inh 30 (no result: Mtb bLac sens, GDH-TPI counter-1, UGM FP inh, Rv3671c protease) | Mtb FBA confirm active | GDH-TPI counter-2 153
CCCn1c(CCNc2nc(-c3cccc(Br)c3)cs2)nc2ccccc21	none (no result: Mtb bLac sens, UGM FP inh, Rv3671c protease)
CCOc1ccc(-n2c(C)nc3cc(C(=O)NCC4CCCO4)ccc32)cc1 (stereo unspecified)	none
COC(=O)C1=C(c2ccc(-c3ccccc3)c(F)c2)C[C@@H]2CC[C@H]1N2C(=O)NCCNC(C)=O	FBA Mtb inh 43 | Mtb FBA confirm 45 | GDH-TPI counter-2 38
Cc1c(C(=O)Nc2ccc(F)cc2)c2ccccn2c1CCc1ccncc1	FBA Mtb inh 32 | Mtb FBA confirm active | GDH-TPI counter-2 active
O=C(NCc1cccc(F)c1)Nc1nnc([C@@H]2C[C@H](O)[C@@H](CO)O2)s1	none (no result: Mtb bLac sens, UGM FP inh, Rv3671c protease)
Cc1ccc(-n2nc(C)c3c(C)c(CCC(=O)O)c(C)nc32)cc1	FBA Mtb inh 67.6 | Mtb FBA confirm 183.6 | GDH-TPI counter-2 117.4
Cn1c(=O)c2nc(-c3ccccc3)c(-c3ccccc3)nc2n(C)c1=O	FBA Mtb inh 44 | Mtb FBA confirm 81 | GDH-TPI counter-2 78
O=C1C(=O)N(CCO)C(c2ccccc2[N+](=O)[O-])/C1=C(\O)c1ccccc1 (stereo unspecified)	none
COc1ccc2[nH]c3c(c2c1)CCN1C(=O)C(CC(=O)NCCCn2ccnc2)C[C@H](C(=O)N(C(C)C)C(C)C)[C@@]31C (stereo partly specified)	none (no result: Mtb bLac sens, UGM FP inh, Rv3671c protease)
CCCC(=O)N1CCC1(C)C(=O)Nc1cc(OC)ccc1OC (stereo unspecified)	none (no result: Mtb bLac sens, UGM FP inh, Rv3671c protease)
CC(=O)c1ccc(/C=C/c2nc3ccccc3n2C)o1	FBA Mtb inh 46 | Mtb FBA confirm inactive | GDH-TPI counter-2 17
CCOC(=O)c1oc2c(CN3CCN(C)CC3)c(O)c(CC)cc2c(=O)c1-c1nc2ccccc2s1	none (no result: Mtb bLac sens, UGM FP inh, Rv3671c protease)
COc1ccc(OC)c(NS(=O)(=O)c2ccc3[nH]c(=O)[nH]c3c2)c1	none (no result: Mtb bLac sens, UGM FP inh, Rv3671c protease)
CC1(C)CC(n2c(NCCO)nc3c(c2=O)C2(CCCC2)Cc2ccccc2-3)CCO1 (stereo unspecified)	FBA Mtb inh 38 | Mtb FBA confirm active | GDH-TPI counter-2 193
Cc1ccc(SCC(=O)Nc2cc(S(=O)(=O)N3CCCCC3)ccc2C)cc1	none
CC1(C)CCc2cc(-c3ccnc(=S)[nH]3)ccc2O1	none
CC(C)C(C(=O)NC(C)(C)C)N1C(=O)c2ccccc2C1=O (stereo unspecified)	none
COc1ccc(Cc2c(-c3ccc(OC)c(OC)c3)nc3ccc(C)cn23)c(C)c1	FBA Mtb inh 31 (no result: Mtb bLac sens, GDH-TPI counter-1, UGM FP inh, Rv3671c protease) | Mtb FBA confirm 54 | GDH-TPI counter-2 43
CCCN1CCN(CCCNC(=O)c2cc3c(=O)[nH]c4ccccc4c3s2)CC1	FBA Mtb inh 46.8 | Mtb FBA confirm 91.1 | GDH-TPI counter-2 76.1
CC(=O)Nc1ccc(-c2cc(C(=O)O)c3cc4ccccc4cc3n2)cc1	none (no result: Mtb bLac sens, UGM FP inh, Rv3671c protease)
Cc1cc(C)cc(C(=O)N2CCCCC2)c1	none (no result: Mtb bLac sens, UGM FP inh, Rv3671c protease)
CCOC(=O)c1sc2nc(CC(=O)OC)nc(NCc3ccc(F)cc3)c2c1C	FBA Mtb inh 32 | Mtb FBA confirm active | GDH-TPI counter-2 148
O=C(CSc1ccc(Cl)cc1)Nc1cccc(-c2nc3ccccc3[nH]2)c1	FBA Mtb inh 35 (no result: UGM FP inh) | Mtb FBA confirm active | GDH-TPI counter-2 active
O=C(OC1CCOC1=O)c1cc(-c2cccs2)nc2ccccc12 (stereo unspecified)	FBA Mtb inh 44 | Mtb FBA confirm inactive | GDH-TPI counter-2 inactive
Cc1ccc(CCC(=O)Nc2ccc(N(C)C)cc2)o1	none
COc1ccc(/C=N/NC(=O)c2ccc(NC(C)=O)cc2)cc1COc1ccc(F)cc1F	FBA Mtb inh 30 | Mtb FBA confirm 75 | GDH-TPI counter-2 59
CN(C)/C=C/C(=O)c1ccc(Oc2ccccc2)cc1	none
COc1ccccc1COC(=O)N/C=C/c1ccco1	FBA Mtb inh 43 | Mtb FBA confirm 163 | GDH-TPI counter-2 121
COc1ccc(-c2[nH]ncc2/C=N\NC(=O)c2cccs2)cc1OC	none (no result: Rv3671c protease)
Cc1cc(C)c(-c2cc(NC(=O)COC(=O)c3ccc(C#N)cc3)n(-c3ccccc3)n2)cc1C	none
CC(=O)NC(c1ccccc1)c1nc(-c2ccc(C)c(C)c2)cs1 (stereo unspecified)	none (no result: Mtb bLac sens, UGM FP inh, Rv3671c protease)
O=C(CCCOc1ccc(Cl)cc1Cl)Nc1ccc(O)cc1C(=O)O	FBA Mtb inh 30 | Mtb FBA confirm active | GDH-TPI counter-2 active
NN=C(c1ccccc1)c1ccccc1	none
Cc1c(C)n2c(SCC(=O)NC3CCCCC3)nnc2[nH]c1=O	FBA Mtb inh 32 | Mtb FBA confirm inactive | GDH-TPI counter-2 inactive
O=C(CCCCCn1c(=S)[nH]c2ccc(N3CCOCC3)cc2c1=O)NCc1ccc2c(c1)OCO2	FBA Mtb inh 44 | Mtb FBA confirm active | GDH-TPI counter-2 active
Cc1cc(S(=O)(=O)Nc2ccccc2C(=O)O)ccc1Cl	none
